# Results filed as inconclusive are left out. Entries that show only a call come without a potency. The source made the active and inactive calls. The call rests on the fitted dose curve; in most records, active means well fitted curve in the direction sought with a large enough effect; inconclusive means small, poorly fitted or top-dose-only effect, or another doubt; inactive means no such curve, though single readings can be large; an effect the other way counts as inactive or inconclusive.
# How the values were obtained:
# [1] = target: Thioredoxin reductase 1, cytoplasmic (Rattus norvegicus) (UniProt O89049); assay: qHTS Assay for Substrates of Mammalian Selenoprotein Thioredoxin Reductase 1 (TrxR1) (AID 488772);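 further: NADPH fluorescence in the first read after selenite addition and not the 8 min delta; a drop in NADPH fluorescence below the no-compound background marks a TrxR1 substrate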; further: potency means the concentration at half of the fitted maximal effect
# Summary of the method: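 Quantitative HTS in Tris-HCl buffer at pH 7.5 with EDTA and Tween-20, using rat TrxR1, 400 uM NADPH and 400 uM selenite (final). A fall in initial NADPH fluorescence relative to background marked substrate behaviour.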
# [2] = target: Thioredoxin reductase 1, cytoplasmic (Rattus norvegicus) (UniProt O89049); assay: qHTS Assay for Inhibitors of Mammalian Selenoprotein Thioredoxin Reductase 1 (TrxR1) (AID 488773); conditions: Potency: inhibition; further: nearly all actives have a fitted effect of over 40% in size; further: potency means the concentration at half of the fitted maximal effect
# Summary of the method: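 Steps: enzyme (90 nM) plus NADPH (400 uM final), 5 min at ~22 deg C; compound added, 15 min; selenite (400 uM final) added; fluorescence followed for 8 min. Concentration-response curves derived from the normalized delta values.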
# [3] = target: M-phase phosphoprotein 8 (Homo sapiens) (UniProt Q99549); assay: qHTS Validation Assay for Inhibitors for MPP8 Chromodomain Interactions with Methylated Histone Tails (AID 488949); further: nearly all actives have a fitted effect of over 55% in size; further: potency means the concentration at half of the fitted maximal effect
# Summary of the method: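 Chemiluminescent proximity assay: histidine-tag capture via nickel acceptor beads, biotin peptide via streptavidin donor beads. Protein and peptide each at 50 nM, pH 7.4, with 30 min incubations at room temperature for complex formation, compound exposure and bead binding.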
# [4] = target: Chromobox protein homolog 1 (Homo sapiens) (UniProt P83916); assay: qHTS Validation Assay for Inhibitors of HP1-beta Chromodomain Interactions with Methylated Histone Tails (AID 488953); further: nearly all actives have a fitted effect of over 50% in size; further: potency means the concentration at half of the fitted maximal effect
# Summary of the method: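 50 nM HP1-beta + 50 nM biotin-H3(1-18)K9me3, PBS pH 7.4, 0.01% Tween-20, 30 min RT; compound added, 30 min RT; AlphaScreen beads 10 ug/mL final, 30 min dark; luminescence read.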
# [5] = target: Methanococcus maripaludis chaperonin (MmCpn) (UniProt Q6LX38); assay: High-Throughput Screening for Modulators of Cytosolic Chaperonin Activity: MmCpn Primary Screen (AID 488978)
# Summary of the method: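 HTRF readout (320 nm excitation, 590/665 nm emission) of ADP generated by 50 nM MmCpn hydrolysing 30 uM ATP during 10 min at 37C; compound preincubated 5 min RT.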
# [6] = target: Transient receptor potential cation channel subfamily V member 1 (Homo sapiens) (UniProt Q8NER1); assay: HTS Assay for Compounds that Act as Enhancers of the Vanilloid Receptor 1 (AID 488979)
# Summary of the method: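 Calcium influx kinetics via Fluo-8 (480/520 nm) in TRPV1-expressing cells, 2000/well cultured overnight at 35.5C. Compound-alone read 3 min (agonist phase), followed by EC20 capsaicin challenge for 2 min (enhancer phase).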
# [7] = target: Thyrotropin receptor (Homo sapiens) (UniProt P16473); assay: qHTS Assay for Antagonists of the Thyroid Stimulating Hormone Receptor (AID 488980); further: series mostly up to about 58 µM
# Summary of the method: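 Inhibition of TSH-stimulated cAMP accumulation was quantified by homogeneous time-resolved FRET in TSHR-transfected HEK293 cells. Agonist: TSH, 4 nM final (EC80).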
# [8] = target: D(1A) dopamine receptor (Homo sapiens) (UniProt P21728); assay: HTS Assay for Allosteric Agonists of the Human D1 Dopamine Receptor: Primary Screen for Agonists (AID 488981); further: potency means the concentration at half of the fitted maximal effect
# Summary of the method: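 Calcium flux in an inducible, force-coupled HEK293 Trex D1 line (overnight at 30 C): agonist mode is the 180 s kinetic read after compound; potentiator mode is the following 180 s read after dopamine at EC20.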
# [9] = target: Flap endonuclease 1 (Homo sapiens) (UniProt P39748); assay: qHTS Validation Assay for the Inhibitors of Human Flap endonuclease 1 (FEN1) (AID 488816)
# Summary of the method: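 Readings taken at 0 and 15 min after starting the reaction with 50 nM (final) substrate supplied the signal. Compounds had first sat with 10 nM FEN1 reagent for 15 min at room temperature. Values come from Hill-equation concentration-response fits.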
# Chain of Transient receptor potential cation channel subfamily V member 1 (Homo sapiens) (Q8NER1 whole entry, looked up): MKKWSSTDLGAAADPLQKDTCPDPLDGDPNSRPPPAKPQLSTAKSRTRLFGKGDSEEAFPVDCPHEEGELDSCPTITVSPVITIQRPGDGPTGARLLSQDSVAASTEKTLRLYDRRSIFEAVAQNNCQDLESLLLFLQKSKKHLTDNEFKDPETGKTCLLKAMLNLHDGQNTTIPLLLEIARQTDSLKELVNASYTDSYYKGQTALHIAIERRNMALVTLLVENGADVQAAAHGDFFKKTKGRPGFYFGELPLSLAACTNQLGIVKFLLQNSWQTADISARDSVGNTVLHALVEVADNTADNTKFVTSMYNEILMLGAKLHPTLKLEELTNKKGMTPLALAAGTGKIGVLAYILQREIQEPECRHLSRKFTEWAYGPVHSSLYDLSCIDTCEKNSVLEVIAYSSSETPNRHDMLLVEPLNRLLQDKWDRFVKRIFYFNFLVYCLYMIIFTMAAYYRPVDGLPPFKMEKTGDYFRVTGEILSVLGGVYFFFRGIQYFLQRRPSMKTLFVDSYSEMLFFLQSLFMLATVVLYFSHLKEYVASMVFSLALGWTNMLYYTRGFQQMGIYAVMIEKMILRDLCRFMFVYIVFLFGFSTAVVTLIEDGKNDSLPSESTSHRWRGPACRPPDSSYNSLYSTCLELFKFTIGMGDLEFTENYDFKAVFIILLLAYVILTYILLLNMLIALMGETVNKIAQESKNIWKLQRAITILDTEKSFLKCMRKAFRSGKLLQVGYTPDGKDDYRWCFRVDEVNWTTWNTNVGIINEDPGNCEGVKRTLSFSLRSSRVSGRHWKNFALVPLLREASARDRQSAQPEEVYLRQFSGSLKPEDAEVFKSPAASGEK
# Chain of Chromobox protein homolog 1 (Homo sapiens) (P83916 whole entry, looked up): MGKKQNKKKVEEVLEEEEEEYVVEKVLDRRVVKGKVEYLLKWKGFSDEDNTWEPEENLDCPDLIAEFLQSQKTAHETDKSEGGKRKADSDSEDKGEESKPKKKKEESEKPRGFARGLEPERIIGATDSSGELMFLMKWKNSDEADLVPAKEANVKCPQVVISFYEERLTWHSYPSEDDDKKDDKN
# Chain of D(1A) dopamine receptor (Homo sapiens) (P21728 whole entry, looked up): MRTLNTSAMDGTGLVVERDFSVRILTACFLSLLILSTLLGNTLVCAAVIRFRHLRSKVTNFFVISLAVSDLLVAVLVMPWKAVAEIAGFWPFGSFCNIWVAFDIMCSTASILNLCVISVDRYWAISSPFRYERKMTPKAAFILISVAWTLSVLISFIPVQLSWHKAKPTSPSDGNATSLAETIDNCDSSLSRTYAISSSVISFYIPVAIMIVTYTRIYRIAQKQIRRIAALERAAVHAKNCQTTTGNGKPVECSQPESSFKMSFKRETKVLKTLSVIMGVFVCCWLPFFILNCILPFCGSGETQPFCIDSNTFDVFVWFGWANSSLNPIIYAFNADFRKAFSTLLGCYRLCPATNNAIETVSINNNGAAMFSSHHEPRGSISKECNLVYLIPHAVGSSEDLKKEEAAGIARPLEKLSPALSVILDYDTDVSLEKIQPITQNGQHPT
# Chain of Flap endonuclease 1 (Homo sapiens) (P39748 whole entry, looked up): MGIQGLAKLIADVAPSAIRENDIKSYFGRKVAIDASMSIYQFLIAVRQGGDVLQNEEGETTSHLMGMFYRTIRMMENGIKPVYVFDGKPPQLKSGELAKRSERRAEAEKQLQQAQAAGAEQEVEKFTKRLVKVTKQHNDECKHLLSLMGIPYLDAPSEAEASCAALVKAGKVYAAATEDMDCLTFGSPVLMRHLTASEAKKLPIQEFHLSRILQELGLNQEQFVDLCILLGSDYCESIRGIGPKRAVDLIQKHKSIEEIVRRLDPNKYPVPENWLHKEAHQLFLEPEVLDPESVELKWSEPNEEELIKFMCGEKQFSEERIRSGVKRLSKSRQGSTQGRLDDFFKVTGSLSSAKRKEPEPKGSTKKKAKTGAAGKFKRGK
# Chain of Methanococcus maripaludis chaperonin (MmCpn) (Q6LX38 1-543): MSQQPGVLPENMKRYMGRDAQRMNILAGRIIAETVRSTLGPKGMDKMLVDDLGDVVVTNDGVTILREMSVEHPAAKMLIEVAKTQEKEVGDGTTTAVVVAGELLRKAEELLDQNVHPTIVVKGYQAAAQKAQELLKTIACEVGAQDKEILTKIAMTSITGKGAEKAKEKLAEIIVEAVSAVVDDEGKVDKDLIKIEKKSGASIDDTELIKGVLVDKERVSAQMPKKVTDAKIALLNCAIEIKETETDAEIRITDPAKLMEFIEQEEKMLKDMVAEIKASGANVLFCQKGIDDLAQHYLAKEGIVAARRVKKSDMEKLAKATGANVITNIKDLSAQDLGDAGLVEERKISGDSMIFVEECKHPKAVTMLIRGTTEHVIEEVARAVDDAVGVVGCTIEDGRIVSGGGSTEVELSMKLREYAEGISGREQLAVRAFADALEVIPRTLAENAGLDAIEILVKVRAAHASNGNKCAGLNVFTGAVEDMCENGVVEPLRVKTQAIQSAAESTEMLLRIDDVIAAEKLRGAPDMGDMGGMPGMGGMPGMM
# Chain of Thioredoxin reductase 1, cytoplasmic (Rattus norvegicus) (O89049 whole entry, looked up): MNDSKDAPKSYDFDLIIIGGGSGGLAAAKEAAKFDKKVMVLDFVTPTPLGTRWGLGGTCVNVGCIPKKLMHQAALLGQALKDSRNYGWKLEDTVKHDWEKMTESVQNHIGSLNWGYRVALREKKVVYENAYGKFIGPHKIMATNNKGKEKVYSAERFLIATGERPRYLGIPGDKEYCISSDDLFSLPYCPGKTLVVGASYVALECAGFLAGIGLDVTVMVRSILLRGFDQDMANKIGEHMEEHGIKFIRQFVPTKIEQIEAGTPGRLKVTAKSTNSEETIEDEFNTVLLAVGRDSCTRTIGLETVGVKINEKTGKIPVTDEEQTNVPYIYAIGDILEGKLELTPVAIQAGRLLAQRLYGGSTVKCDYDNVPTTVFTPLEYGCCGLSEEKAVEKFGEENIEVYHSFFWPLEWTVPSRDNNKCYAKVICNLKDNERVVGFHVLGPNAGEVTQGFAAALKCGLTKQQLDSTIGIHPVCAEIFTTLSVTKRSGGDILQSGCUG
# Chain of M-phase phosphoprotein 8 (Homo sapiens) (Q99549 whole entry, looked up): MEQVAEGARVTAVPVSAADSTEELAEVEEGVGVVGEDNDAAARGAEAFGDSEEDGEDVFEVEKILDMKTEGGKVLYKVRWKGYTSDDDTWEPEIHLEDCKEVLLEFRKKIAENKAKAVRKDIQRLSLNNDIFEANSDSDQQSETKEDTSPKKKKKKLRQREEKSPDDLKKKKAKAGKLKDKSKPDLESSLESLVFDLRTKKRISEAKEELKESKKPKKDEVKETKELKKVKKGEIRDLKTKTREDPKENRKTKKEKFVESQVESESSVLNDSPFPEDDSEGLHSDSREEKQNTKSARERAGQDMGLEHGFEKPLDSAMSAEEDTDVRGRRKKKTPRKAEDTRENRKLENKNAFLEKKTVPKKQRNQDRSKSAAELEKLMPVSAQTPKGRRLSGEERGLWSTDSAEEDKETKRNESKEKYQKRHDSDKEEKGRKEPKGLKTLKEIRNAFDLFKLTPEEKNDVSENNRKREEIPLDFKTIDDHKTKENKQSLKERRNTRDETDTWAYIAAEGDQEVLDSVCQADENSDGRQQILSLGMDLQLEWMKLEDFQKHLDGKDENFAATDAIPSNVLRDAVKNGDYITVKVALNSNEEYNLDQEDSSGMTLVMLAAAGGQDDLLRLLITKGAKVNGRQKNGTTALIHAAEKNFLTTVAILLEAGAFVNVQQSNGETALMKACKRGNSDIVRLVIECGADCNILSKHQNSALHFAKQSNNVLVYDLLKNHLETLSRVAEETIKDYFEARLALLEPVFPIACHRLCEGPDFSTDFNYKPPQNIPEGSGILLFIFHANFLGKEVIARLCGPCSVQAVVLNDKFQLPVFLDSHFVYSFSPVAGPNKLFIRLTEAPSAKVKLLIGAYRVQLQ
# Chain of Thyrotropin receptor (Homo sapiens) (P16473 whole entry, looked up): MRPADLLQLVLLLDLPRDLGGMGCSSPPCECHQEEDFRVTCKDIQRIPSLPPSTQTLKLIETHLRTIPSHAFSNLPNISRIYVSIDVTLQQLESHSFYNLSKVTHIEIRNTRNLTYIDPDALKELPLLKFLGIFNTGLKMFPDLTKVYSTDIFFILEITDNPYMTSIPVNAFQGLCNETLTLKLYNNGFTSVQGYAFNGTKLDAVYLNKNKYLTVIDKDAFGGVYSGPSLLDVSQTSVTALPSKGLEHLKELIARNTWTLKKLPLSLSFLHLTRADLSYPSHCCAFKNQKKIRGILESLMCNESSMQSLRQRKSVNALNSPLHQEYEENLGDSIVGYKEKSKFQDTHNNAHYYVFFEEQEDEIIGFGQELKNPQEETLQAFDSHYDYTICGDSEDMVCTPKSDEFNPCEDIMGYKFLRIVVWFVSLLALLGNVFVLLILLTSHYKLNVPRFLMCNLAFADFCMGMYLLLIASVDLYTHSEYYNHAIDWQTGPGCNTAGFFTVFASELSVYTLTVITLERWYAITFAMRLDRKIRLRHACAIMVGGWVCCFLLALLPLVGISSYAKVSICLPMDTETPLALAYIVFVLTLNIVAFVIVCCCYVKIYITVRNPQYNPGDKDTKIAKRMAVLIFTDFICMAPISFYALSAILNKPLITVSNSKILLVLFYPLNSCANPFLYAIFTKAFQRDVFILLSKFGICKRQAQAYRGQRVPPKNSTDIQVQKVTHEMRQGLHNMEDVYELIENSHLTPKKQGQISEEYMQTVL
SMILES,Potency [1],Potency [2],Potency [3],Potency [4],outcome [5],outcome [6],outcome [7],Potency [8],Potency [9]
CSc1ccccc1N1CCN(CCCCCC(=O)NC2CCCc3ccccc32)CC1 (configuration not stated),inactive,inactive,inactive,50.1 µM (active),inactive,,,,
COc1ccccc1N1CCN(CCN(C(=O)c2ccc(I)cc2)c2ccccn2)CC1,inactive,inactive,inactive,,,,,,
COc1cc2nc(N3CCN(C(=O)OCc4ccccc4)C(C(=O)NC(C)(C)C)C3)nc(N)c2cc1OC (configuration not stated),inactive,inactive,inactive,inactive,,inactive,inactive,inactive,
C[N+](C)(C)CCOP(=O)(O)OP(=O)([O-])OC[C@H]1O[C@@H](n2ccc(N)nc2=O)[C@H](O)[C@@H]1O,inactive,inactive,inactive,inactive,inactive,,,inactive,
Cc1cc(NC2CCCCC2)nc(-n2nc(C)cc2C)n1,inactive,inactive,inactive,inactive,inactive,,,,
Cn1ncc(S(=O)(=O)Cc2ccccc2)c(Br)c1=O,inactive,0.947 µM (active),inactive,,inactive,,,,inactive
Cc1cc(NC(=O)Nc2ccc3c(ccn3C)c2)sn1,inactive,inactive,inactive,,inactive,inactive,inactive,inactive,inactive
CN1CCc2cccc3c2C1Cc1ccc(O)c(O)c1-3 (configuration not stated),inactive,9.47 µM (active),20 µM (active),,inactive,inactive,inactive,inactive,
COc1cc(SC)ccc1C(=O)N1CCC(Cc2ccccc2)CC1,inactive,inactive,inactive,inactive,inactive,,,inactive,
CN1CCc2cc(NC(=O)Nc3cccnc3)ccc21,inactive,inactive,inactive,,inactive,inactive,inactive,inactive,inactive
O=P(O)(O)C(Cl)(Cl)P(=O)(O)O,inactive,inactive,,,inactive,,,,inactive
C=CC(C)=C[C@@]1(C)SC(=O)C(C)=C1O,inactive,inactive,inactive,,inactive,,,,
CO/S(=N\S(=O)(=O)c1ccc(Cl)cc1)c1ccc([N+](=O)[O-])cc1 (configuration not stated),inactive,inactive,inactive,,,,,inactive,
CC1OC1P(=O)(O)O (configuration not stated),inactive,inactive,,,inactive,,,inactive,inactive
COc1ccc(NC(=O)/C=C/c2ccc(Cl)cc2)cc1,inactive,inactive,inactive,,inactive,inactive,inactive,inactive,
Nc1ncnc2c1ncn2[C@@H]1O[C@H](COP(=O)(O)OP(=O)(O)OP(=O)(O)OP(=O)(O)OC[C@@H]2O[C@H](n3cnc4c(N)ncnc43)[C@@H](O)[C@H]2O)[C@@H](O)[C@H]1O,inactive,inactive,inactive,inactive,inactive,,,0.562 µM (active),
O=C(/C=C/c1ccc(O)c(O)c1)OCCc1ccccc1,inactive,inactive,,,inactive,inactive,inactive,,inactive

SMILES,Potency [1],Potency [2],Potency [3],Potency [4],outcome [5],outcome [6],outcome [7],Potency [8],Potency [9]
Nc1nc(Nc2ccccc2)nc2c1ncn2[C@@H]1O[C@H](CO)[C@@H](O)[C@H]1O,inactive,inactive,inactive,inactive,inactive,,,inactive,
CC(C)NCC(O)COc1cccc2ccccc12 (configuration not stated),inactive,inactive,inactive,inactive,,,,,
O=C(O)CC1CC(c2ccccc2)=NO1 (configuration not stated),inactive,inactive,inactive,inactive,,,,inactive,
Fc1cccc(/C=N/N=C/c2cccc(F)c2)c1,inactive,inactive,inactive,inactive,inactive,inactive,inactive,inactive,
Cc1nc2sccn2c(=O)c1CCN1CCC(=C(c2ccccc2)c2ccc(F)cc2)CC1,inactive,inactive,inactive,,inactive,,,inactive,inactive
COc1ccc(/C=C/C(=O)Nc2ccccc2C(=O)O)cc1OC,inactive,inactive,inactive,,inactive,inactive,inactive,inactive,
O=C1C(SCCO)=C(SCCO)C(=O)c2ccccc21,16.8 µM (active),26.7 µM (active),inactive,10 µM (active),inactive,inactive,inactive,inactive,
CCOC(=O)C1=C(C)NC(C)=C(C(=O)OCC)C1c1c(F)c(F)c(F)c(F)c1F,inactive,inactive,inactive,inactive,inactive,,,inactive,
O=[N+]([O-])c1ccc2c(c1)S(=O)(=O)C=C2,inactive,2.12 µM (active),inactive,,inactive,,,inactive,inactive
CNc1ncnc2c1ncn2[C@@H]1O[C@H](CO)[C@@H](O)[C@H]1O,inactive,inactive,inactive,inactive,,,,inactive,
Nc1ncnc2c1ncn2[C@@H]1O[C@H](COP(=O)(O)CP(=O)(O)OP(=O)(O)O)[C@@H](O)[C@H]1O,inactive,inactive,,inactive,inactive,,,inactive,inactive
CCOC(=O)N1CCN(/[N+]([O-])=N/Oc2ccc([N+](=O)[O-])cc2[N+](=O)[O-])CC1,inactive,6.7 µM (active),inactive,,inactive,,,inactive,inactive
CCCC1(C)C(C#N)(C#N)C1(C#N)C#N,inactive,10.6 µM (active),inactive,inactive,inactive,,,inactive,
Clc1ccc(N2CCN(Cc3cc4ccccn4n3)CC2)cc1,inactive,inactive,inactive,,inactive,,,inactive,
CNCC[C@H](Oc1ccc(C(F)(F)F)cc1)c1ccccc1,inactive,inactive,inactive,,inactive,,inactive,,
C=CC(=O)c1ccc(CCCCCC)cc1,inactive,15 µM (active),inactive,,inactive,,,inactive,inactive
NC[C@H]1O[C@@H](n2cnc3c(N)ncnc32)[C@H](O)[C@@H]1O,inactive,inactive,inactive,inactive,inactive,,,inactive,
